This passage reports outcome and AC50 results from PubChem BioAssay (EPA / NIEHS).

Values joined by “and” are separate entries in the source; they are usually repeats but may differ in a detail not shown here. Equal entries are not always repeated. Results filed as inconclusive are left out. The source holds several records for some structures; these can differ, active in one and inactive in another. Active and inactive are the calls of the source. Rule for the calls, unless noted: active = hit-call score of the fitted dose curve at least 0.9, where 1 is the maximum; inconclusive = response in the unintended direction; inactive = score below 0.9.

The target in assay [1] is human Serotonin Transporter (SERT), SLC6A4 (gene 6532) (UniProt P31645). Nature of the assay: NVS_TR_hSERT: NovaScreen (NVS) Transporter Assay for human Serotonin Transporter (SERT) (AID 2283372). The method, boiled down: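 Human platelet membrane preparation; displacement of radioligand from serotonin transporter measured after 1 h by filtration and scintillation counting. Single 25 uM duplicate screen, then concentration series for actives, with DMSO as negative baseline.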

The target in assay [2] is human Norepinephrine Transporter (NET), SLC6A2 (gene 6530) (UniProt P23975). Description: NVS_TR_hNET: NovaScreen (NVS) Transporter Assay for human Norepinephrine Transporter (NET) (AID 2283377).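 For AC50: displacement of radioligand from human NET seen as loss of scintillation signal.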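 Note: cell-free membrane protein extracted from CHO cells expressing human NET.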 An outline of the steps:
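Single-concentration duplicate screen at 25 uM, then concentration-response for actives; displacement of specific radioligand from human NET in CHO membrane extracts, filter-based scintillation detection at 1 h relative to DMSO.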

Assay [3] has as its target mouse Estrogen Receptor alpha (Era), Esr1 (gene 13982) (UniProt P19785). Description: NVS_NR_mERa: NovaScreen (NVS) Nuclear Receptor Binding Assay for mouse Estrogen Receptor alpha (Era) (AID 2283378).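 Note: hit means loss of bound radioligand signal relative to DMSO.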 An outline of the steps: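 Test chemicals competed against a specific radioligand for binding to cell-free mouse Era. Duplicate wells at 25 uM were read 18 hours later by filter-based radiodetection, with loss of signal against DMSO scored as activity.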

Assay [4] concerns the target Agonist Androgen Response Element (ARE), AR (gene 367) (UniProt P10275). Nature of the assay: OT_AR_ARELUC_AG_1440: Odyssey Thera (OT) 24-hour CHO-K1 Luciferase Assay for Agonist Androgen Response Element (ARE) (AID 2283379). An outline of the steps:
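Readout: luciferase bioluminescence from CHO-K1 ARE-luc cells, measured 24 h post-dosing; agonism = increased mean luminescence vs DMSO controls, fitted in positive direction.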

Assay [5] has as its target Estrogen receptor beta (Homo sapiens) (UniProt Q92731). Nature of the assay: OT_ER_ERbERb_1440: Odyssey Thera (OT) 24-hour HEK293T Protein-Complementation Assay for Estrogen Receptor-beta/-beta Homodimer (AID 2283380).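 Note: fluorescence gain from ER beta LBD homodimer complementation read by laser scanning cytometry; scored as signal increase over DMSO baseline for both agonists and antagonists.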 The method, boiled down: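 Fluorescence increase, nuclear for agonists or whole-cell for antagonists, relative to DMSO vehicle, quantified by laser scanning cytometer after fixation and Draq5 staining. Readout from 24 h treatment of HEK293T cells carrying complementation-paired ER beta LBD (aa 310-547).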

Assay [6] concerns the target Estrogen receptor (Homo sapiens) (UniProt P03372). Description: OT_ERa_GFPERaERE_0480: Odyssey Thera (OT) 8-hour HeLa Transcription Induction Assay for Estrogen Receptor (AID 2283381; active = hit-call score of the fitted dose curve at least 0.9, where 1 is the maximum; inactive = score below 0.9). An outline of the steps:
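GFP-ERE reporter, HeLa, 8 h exposure. Readout: fluorescence microscopy, high-content image analysis. Fit direction positive vs DMSO negative control.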

The target is the same in assay [7]. Nature of the assay: OT_ERa_GFPERaERE_0120: Odyssey Thera (OT) 2-hour HeLa Transcription Induction Assay for Estrogen Receptor (AID 2283382). The method, boiled down: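 Fluorescence microscopy read-out: inducible fluorescent protein reporter in HeLa cells, imaged 2 h post-dose. Signal increase over DMSO negative control fitted as single primary endpoint via high content image analysis.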

The target of assay [8] is Bile acid receptor (Homo sapiens) (UniProt Q96RI1). Nature of the assay: OT_FXR_FXRSRC1_0480: Odyssey Thera (OT) 8-hour HEK293T Protein-Complementation Assay for Farnesoid X receptor/SRC-1 Co-activator (AID 2283383). The method, boiled down:
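Fluorescence intensity read-out, 8 h post-dose, HEK293T protein-fragment complementation; FXR bait and SRC-1 prey each linked to reporter fragments. Activity scored as signal increase over DMSO negative control.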

Assay [9] has the same target. Nature of the assay: OT_FXR_FXRSRC1_1440: Odyssey Thera (OT) 24-hour HEK293T Protein-Complementation Assay for Farnesoid X receptor/SRC-1 Co-activator (AID 2283384). The method, boiled down: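 Fluorescence readout, 24 h post-dose, HEK293T; FXR and SRC-1 fused to complementary reporter fragments, association reconstitutes signal. Positive-direction fit vs DMSO baseline.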

Assay [10] has as its target Retinoic acid receptor RXR-alpha (Homo sapiens) (UniProt P19793). Description: OT_NURR1_NURR1RXRa_0480: Odyssey Thera (OT) 8-hour HEK293T Protein Complementation Assay for Nurr1/retinoid X receptor (RXR) (AID 2283385). An outline of the steps:
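Read-out: fluorescence from protein-fragment complementation between Nurr1 and RXRα in human HEK293T cells, 8 h after dosing. DMSO served as negative control; increased signal counted as activity.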

Assay [11] shares this target. Nature of the assay: OT_NURR1_NURR1RXRa_1440: Odyssey Thera (OT) 24-hour HEK293T Protein Complementation Assay for Nurr1/retinoid X receptor (RXR) (AID 2283386). The method, boiled down: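 Fluorescence PCA read-out; HEK293T; 24 h post-dose; bait/prey fused to reporter fragments; gain-of-signal fit vs DMSO negative control.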
For assay [12], the target named is Peroxisome proliferator-activated receptor gamma (Homo sapiens) (UniProt P37231). Nature of the assay: OT_PPARg_PPARgSRC1_0480: Odyssey Thera (OT) 8-hour Protein-Complementation Assay for Peroxisome Proliferator-activated Receptor Gamma / SRC-1 Co-activator (AID 2283387).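 Note: nuclear to cytoplasmic split Venus YFP fluorescence ratio reporting PPARg SRC-1 interaction.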 The method, boiled down: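 HEK293T transiently transfected with PPARg and SRC-1 fused to Venus YFP fragments, compounds 8 h at 37C. Fixed, Draq5-stained cells imaged; nuclear/cytoplasmic 488 nm fluorescence ratio over at least 350 cells per image; gain fitted versus DMSO.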
Chain of Peroxisome proliferator-activated receptor gamma (Homo sapiens) (P37231 whole entry, looked up, the tested form may be a part): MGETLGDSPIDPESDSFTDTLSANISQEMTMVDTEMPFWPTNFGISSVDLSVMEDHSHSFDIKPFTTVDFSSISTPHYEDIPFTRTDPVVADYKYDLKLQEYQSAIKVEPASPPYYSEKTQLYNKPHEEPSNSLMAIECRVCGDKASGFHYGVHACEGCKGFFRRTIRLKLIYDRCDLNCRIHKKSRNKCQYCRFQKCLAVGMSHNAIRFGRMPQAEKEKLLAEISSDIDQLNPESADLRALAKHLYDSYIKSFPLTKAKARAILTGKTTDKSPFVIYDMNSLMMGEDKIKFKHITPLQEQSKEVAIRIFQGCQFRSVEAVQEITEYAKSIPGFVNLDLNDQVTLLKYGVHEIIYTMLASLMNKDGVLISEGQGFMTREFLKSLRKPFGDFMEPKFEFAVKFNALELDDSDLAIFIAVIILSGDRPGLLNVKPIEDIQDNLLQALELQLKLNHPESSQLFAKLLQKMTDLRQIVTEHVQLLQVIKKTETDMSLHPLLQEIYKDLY

For assay [13] the target is unchanged. Description: OT_PPARg_PPARgSRC1_1440: Odyssey Thera (OT) 24-hour Protein-Complementation Assay for Peroxisome Proliferator-activated Receptor Gamma/ SRC-1 Co-activator (AID 2283388). An outline of the steps: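 Transient HEK293T, YFP fragments 1-158/159-239 (mutant IFP1/IFP2) fused to PPARg/SRC-1; 24 h dosing; fix 4% formaldehyde, Draq5; Opera imaging 488/635 nm; N/C ratio, gain vs DMSO.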

The nature of assay [14]: CEETOX_H295R_11DCORT: CeeTox H295R High-throughput Steroidogenesis Assay for 11-Deoxycortisol (11DCORT) (AID 2283432; active = hit-call score of the fitted dose curve at least 0.9, where 1 is the maximum; inactive = score below 0.9;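 for AC50: 11-deoxycortisol secreted into the medium measured by LC-MS/MS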). To be noted: actives raise or lower the signal. The method, boiled down: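 H295R cells prestimulated 48 h with 10 uM forskolin, then exposed 48 h to chemical in 0.1% DMSO. 11-Deoxycortisol in medium quantified by HPLC-MS/MS after MTBE extraction; bidirectional fit versus DMSO. MTT viability read in same wells.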

The nature of assay [15]: CEETOX_H295R_OHPREG: CeeTox H295R High-throughput Steroidogenesis Assay for OH-Pregnenolone (OHPREG) (AID 2283434; active = hit-call score of the fitted dose curve at least 0.9, where 1 is the maximum; inactive = score below 0.9). Conditions: actives raise or lower the signal. The method, boiled down: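 Secreted 17alpha-hydroxypregnenolone measured by HPLC-MS/MS after liquid-liquid extraction. Human adrenal H295R cells received 48 h forskolin (10 uM) stimulation before 48 h chemical exposure at 0.1% final DMSO; MTT viability in same wells; bidirectional fit against DMSO.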

Assay [16] is described as follows: CEETOX_H295R_OHPROG: CeeTox H295R High-throughput Steroidogenesis Assay for OH-Progesterone (OHPROG) (AID 2283435; active = hit-call score of the fitted dose curve at least 0.9, where 1 is the maximum; inactive = score below 0.9;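 note: 17alpha-hydroxyprogesterone secreted into medium measured by HPLC-MS/MS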). To be noted: actives raise or lower the signal. An outline of the steps: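 HPLC-MS/MS quantification of 17alpha-hydroxyprogesterone secreted by H295R cells after 48 h chemical exposure, following 48 h 10 uM forskolin prestimulation. Gain or loss of signal fitted relative to DMSO. Viability checked by MTT in the same wells.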

Assay [17] addresses Peroxisome proliferator-activated receptor gamma (Homo sapiens) (UniProt P37231). Nature of the assay: NVS_NR_hPPARg: NovaScreen (NVS) Nuclear Receptor Binding Assay for human Peroxisome Proliferator-activated Receptor gamma (PPARg) (AID 2283370). An outline of the steps: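 Fluorescence polarization measures competitive binding to extracted PPARg in a cell-free format. Reading is taken at 2 h; activity is signal loss relative to DMSO. Screening at 25 uM in duplicate preceded confirmatory dose series.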

Assay [18] deals with human Dopamine Transporter (DAT), SLC6A3 (gene 6531) (UniProt Q01959). Nature of the assay: NVS_TR_hDAT: NovaScreen (NVS) Transporter Assay for human Dopamine Transporter (DAT) (AID 2283374).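 Note: activity means loss of bound radioligand signal relative to DMSO.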 An outline of the steps: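 Duplicate single-point screening at 25 uM preceded concentration-series follow-up of actives. Binding was measured by competitive displacement of a radioligand from DAT protein, filter-counted by scintillation 1 h after dosing. Decrease relative to DMSO taken as activity.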
Chain of human Dopamine Transporter (DAT), SLC6A3 (gene 6531) (Q01959 whole entry, looked up): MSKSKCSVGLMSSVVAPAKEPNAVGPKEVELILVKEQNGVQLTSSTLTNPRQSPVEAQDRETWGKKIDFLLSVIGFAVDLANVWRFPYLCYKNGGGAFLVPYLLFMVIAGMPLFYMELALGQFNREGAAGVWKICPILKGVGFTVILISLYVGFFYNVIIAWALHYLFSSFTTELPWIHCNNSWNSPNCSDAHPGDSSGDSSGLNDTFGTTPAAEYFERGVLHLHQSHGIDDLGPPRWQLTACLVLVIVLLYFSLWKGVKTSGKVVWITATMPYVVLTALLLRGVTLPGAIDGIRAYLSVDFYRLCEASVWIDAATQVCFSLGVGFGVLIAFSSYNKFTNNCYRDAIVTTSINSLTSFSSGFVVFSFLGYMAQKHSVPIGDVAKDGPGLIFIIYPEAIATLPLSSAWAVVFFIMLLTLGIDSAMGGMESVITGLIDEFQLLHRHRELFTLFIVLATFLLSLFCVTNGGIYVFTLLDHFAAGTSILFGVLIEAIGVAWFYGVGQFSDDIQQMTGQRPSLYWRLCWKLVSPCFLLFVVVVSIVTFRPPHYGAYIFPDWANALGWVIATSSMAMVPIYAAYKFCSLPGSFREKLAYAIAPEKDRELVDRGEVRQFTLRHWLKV

Assay [19] deals with rat Serotonin Transporter (SERT), Slc6a4 (gene 25553) (UniProt P31652). Nature of the assay: NVS_TR_rSERT: NovaScreen (NVS) Transporter Assay for rat Serotonin Transporter (SERT) (AID 2283375). The method, boiled down:
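Steps: rat forebrain membranes dosed with chemical (25 uM duplicate primary; concentration series for actives); 1 h incubation; labelled ligand bound, filtered, counted by scintillation. Activity scored as signal loss vs DMSO.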

Usually AC50 stands for the concentration at which the activity in the assay is half-maximal.

Chain of Estrogen receptor beta (Homo sapiens) (Q92731 whole entry, looked up, the tested form may be a part): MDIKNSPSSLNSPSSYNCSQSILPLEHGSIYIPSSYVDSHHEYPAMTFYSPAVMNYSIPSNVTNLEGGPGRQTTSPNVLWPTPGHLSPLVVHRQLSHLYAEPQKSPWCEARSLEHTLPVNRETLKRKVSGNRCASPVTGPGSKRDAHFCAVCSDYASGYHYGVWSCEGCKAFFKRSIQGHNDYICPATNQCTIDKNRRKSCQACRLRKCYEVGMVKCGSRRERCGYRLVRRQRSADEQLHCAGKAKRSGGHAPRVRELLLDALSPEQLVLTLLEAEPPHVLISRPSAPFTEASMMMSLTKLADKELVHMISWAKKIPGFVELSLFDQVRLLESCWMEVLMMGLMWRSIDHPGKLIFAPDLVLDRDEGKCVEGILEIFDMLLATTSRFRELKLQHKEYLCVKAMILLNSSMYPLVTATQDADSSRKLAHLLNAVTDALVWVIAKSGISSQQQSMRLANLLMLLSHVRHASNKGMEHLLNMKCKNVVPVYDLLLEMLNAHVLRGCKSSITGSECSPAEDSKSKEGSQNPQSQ
Chain of Bile acid receptor (Homo sapiens) (Q96RI1 whole entry, looked up, the tested form may be a part): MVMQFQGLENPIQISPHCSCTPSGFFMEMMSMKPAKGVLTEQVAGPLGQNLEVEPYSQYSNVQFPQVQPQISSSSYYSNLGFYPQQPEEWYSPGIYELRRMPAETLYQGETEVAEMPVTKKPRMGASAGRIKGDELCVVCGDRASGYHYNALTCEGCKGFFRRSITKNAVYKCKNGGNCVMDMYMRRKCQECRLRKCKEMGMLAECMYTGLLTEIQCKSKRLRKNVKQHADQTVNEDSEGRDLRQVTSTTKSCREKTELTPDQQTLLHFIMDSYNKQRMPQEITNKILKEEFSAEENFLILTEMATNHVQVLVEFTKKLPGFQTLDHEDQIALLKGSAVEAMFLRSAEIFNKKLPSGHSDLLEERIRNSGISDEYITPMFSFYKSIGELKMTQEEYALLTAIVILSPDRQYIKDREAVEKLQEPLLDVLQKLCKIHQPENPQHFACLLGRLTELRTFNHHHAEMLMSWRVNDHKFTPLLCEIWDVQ
Chain of Estrogen receptor (Homo sapiens) (P03372 whole entry, looked up): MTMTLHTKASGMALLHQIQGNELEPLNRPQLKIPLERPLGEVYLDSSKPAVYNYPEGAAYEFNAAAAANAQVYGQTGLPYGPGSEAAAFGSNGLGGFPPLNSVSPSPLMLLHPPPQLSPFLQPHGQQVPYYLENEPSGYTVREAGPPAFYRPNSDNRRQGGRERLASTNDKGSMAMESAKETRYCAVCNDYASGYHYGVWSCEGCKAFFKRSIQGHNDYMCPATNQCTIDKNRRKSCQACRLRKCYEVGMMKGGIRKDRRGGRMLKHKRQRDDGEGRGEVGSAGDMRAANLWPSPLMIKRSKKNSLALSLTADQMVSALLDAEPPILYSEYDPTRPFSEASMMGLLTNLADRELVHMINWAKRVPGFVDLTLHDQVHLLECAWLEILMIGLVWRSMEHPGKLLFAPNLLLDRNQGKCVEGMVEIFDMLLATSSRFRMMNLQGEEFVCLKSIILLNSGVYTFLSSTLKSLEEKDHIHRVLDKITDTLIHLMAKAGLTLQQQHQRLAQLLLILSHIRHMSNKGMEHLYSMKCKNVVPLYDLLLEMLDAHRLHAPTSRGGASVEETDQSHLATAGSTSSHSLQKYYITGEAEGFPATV
Chain of Agonist Androgen Response Element (ARE), AR (gene 367) (P10275 whole entry, looked up): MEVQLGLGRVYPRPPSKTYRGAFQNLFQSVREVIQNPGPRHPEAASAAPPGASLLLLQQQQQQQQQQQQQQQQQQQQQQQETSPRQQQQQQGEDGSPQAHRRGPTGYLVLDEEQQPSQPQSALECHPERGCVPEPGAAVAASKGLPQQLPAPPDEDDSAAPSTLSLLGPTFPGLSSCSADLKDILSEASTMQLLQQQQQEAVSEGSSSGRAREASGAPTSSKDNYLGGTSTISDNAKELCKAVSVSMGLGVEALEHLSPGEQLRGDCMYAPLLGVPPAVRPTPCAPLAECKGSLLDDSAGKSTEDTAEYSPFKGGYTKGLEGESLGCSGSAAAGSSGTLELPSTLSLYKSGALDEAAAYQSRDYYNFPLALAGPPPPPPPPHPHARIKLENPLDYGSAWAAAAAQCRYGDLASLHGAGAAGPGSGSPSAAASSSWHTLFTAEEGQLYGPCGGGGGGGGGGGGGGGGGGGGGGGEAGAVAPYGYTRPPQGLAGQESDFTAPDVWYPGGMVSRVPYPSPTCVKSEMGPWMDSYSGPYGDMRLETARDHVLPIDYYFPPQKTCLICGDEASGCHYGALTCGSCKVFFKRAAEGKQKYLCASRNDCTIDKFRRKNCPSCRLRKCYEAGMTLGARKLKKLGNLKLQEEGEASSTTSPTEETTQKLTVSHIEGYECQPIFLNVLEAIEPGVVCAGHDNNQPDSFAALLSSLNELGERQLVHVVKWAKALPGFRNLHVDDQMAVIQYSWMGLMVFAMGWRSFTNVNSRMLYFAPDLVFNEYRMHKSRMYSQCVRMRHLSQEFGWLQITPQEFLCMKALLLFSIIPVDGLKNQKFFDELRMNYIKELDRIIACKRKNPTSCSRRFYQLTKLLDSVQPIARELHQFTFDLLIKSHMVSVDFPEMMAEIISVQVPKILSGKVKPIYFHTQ
Chain of Retinoic acid receptor RXR-alpha (Homo sapiens) (P19793 whole entry, looked up, the tested form may be a part): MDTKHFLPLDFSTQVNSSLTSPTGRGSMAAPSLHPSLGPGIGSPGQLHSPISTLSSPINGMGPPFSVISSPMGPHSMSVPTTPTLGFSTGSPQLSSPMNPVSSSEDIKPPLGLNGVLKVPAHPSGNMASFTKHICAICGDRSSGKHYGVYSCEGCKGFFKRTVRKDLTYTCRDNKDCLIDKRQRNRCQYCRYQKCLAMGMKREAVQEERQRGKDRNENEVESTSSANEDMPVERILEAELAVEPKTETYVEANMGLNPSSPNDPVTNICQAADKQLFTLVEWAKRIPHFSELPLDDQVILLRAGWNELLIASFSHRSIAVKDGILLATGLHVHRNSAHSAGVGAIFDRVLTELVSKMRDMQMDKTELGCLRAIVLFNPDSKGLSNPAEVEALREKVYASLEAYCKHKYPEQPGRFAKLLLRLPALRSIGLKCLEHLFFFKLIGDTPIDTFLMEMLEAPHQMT
Chain of human Norepinephrine Transporter (NET), SLC6A2 (gene 6530) (P23975 whole entry, looked up): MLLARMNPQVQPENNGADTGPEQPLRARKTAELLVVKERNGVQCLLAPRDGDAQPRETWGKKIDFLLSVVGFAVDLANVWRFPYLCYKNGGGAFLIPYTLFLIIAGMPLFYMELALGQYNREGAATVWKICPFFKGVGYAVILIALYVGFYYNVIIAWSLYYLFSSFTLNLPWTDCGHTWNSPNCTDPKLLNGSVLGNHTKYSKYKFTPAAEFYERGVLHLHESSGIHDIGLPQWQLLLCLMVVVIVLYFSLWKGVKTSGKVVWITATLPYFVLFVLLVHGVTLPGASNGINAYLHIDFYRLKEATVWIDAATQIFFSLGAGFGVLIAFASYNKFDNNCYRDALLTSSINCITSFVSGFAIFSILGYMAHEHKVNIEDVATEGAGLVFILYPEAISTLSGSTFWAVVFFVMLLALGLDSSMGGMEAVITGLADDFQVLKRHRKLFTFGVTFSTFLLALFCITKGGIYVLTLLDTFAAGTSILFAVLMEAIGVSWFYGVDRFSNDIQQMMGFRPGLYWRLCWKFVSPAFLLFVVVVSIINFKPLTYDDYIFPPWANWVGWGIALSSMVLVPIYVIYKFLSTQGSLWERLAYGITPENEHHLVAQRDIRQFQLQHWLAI

Turning to `O=C(Nc1ccc(Cl)cc1)Nc1ccc(Cl)c(Cl)c1`, the result in [1], in assay [2], in assay [3], in assay [5], in assay [6] and in assay [7] was inactive. The call in assay [8], in [9], in assay [11], in assay [12] and in assay [13] was inactive. Besides, the AC50 in assay [4] was 0.336 µM (active); in [10], 12.5 µM (active); in [14], 0.599 µM (active); in assay [15], 0.5 µM (active); in [16], 0.418 µM (active).
On to `O=C1CCC(C2CCCCC2)CC1`, for which the compound was classed as inactive in assay [17], in [5], in [8], in [9], in [10] and in assay [11]. Also, the outcome in [12], in [13] and in assay [14] was inactive. Also, the AC50 in assay [8] was 33.1 µM (active) and 50 µM (active); in [9], 38.4 µM (active); in [15], 80.4 µM (active); in [16], 76.8 µM (active).
As for `CN(C)c1ccc(C(=C2C=CC(=[N+](C)C)C=C2)c2ccc(N(C)C)cc2)cc1`, the half-maximal activity concentration (AC50) in [17] is 1.4 µM (active); in assay [18], 4.25 µM (active); in [19], 7.04 µM (active); in [2] it was 4.79 µM (active). Besides, the outcome in assay [4], in assay [5], in assay [6], in [7], in assay [12] and in assay [13] was inactive.
For `CC1(C)NC(=O)N(c2ccc([N+](=O)[O-])c(C(F)(F)F)c2)C1=O`, the call in assay [17], in [5], in assay [8], in [9], in [10] and in [11] was inactive. In addition, the compound was called inactive in [12] and in assay [13].
In the case of `CC(C)(O)c1ccc(CNC(=O)c2cccnc2Oc2ccc3nonc3c2)cc1`, the call in assay [17], in [5], in assay [6], in [7], in [10] and in [12] was inactive. In addition, in assay [13], the result was inactive.
As to `CCCCOC(=O)c1ccc(O)cc1`, the result in assay [17], in assay [4], in assay [10], in assay [11], in assay [12] and in assay [13] was inactive. In addition, the call in [14] and in assay [15] was inactive. The AC50 in assay [2] is 13.9 µM (active); in assay [5] it was 4.49 µM (active) and 5.81 µM (active) and 6.38 µM (active); in assay [8], 50 µM (active) and 31 µM (active); in assay [9] it was 14.6 µM (active) and 16 µM (active); in [16] it was 5 µM (active).
Turning to `CCCCCCCC[Si](OCC)(OCC)OCC`, the compound was classed as inactive in assay [17], in [5], in assay [10], in assay [11], in assay [12] and in assay [13]. For the same compound, the result in assay [15] was inactive.
As to `c1ccc(C[n+]2cccc3ccccc32)cc1`, the results for the AC50 in assay [18], in assay [19] and in assay [2] were 9.52 µM (active), 6.24 µM (active) and 15.4 µM (active), respectively. Besides, the compound was classed as inactive in assay [5], in assay [6], in assay [7], in assay [8], in assay [9] and in [12]. Also, the result in assay [13] was inactive.
